{"source": "PubChem BioAssay (EPA / NIEHS)", "note": "Some compounds were tested as several samples or in several runs, with calls that do not always agree. Calls of active or inactive are those of the source. How the source made its calls: active means hit-call score of the fitted dose curve at least 0.9, where 1 is the maximum; inactive means score below 0.9."}
{"experiment": "CCTE_Shafer_MEA_acute_per_network_burst_spike_number_std: CCTE's Neural Acute Assay for Standard Deviation of Number of Spikes in a Network Burst, Shafer Lab (AID 2284020);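 further: fitted for decrease in spike-number SD versus DMSO so actives lower it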", "method": "CCTE_Shafer_MEA_acute assay is conducted using Axion Biosystems 48 well microelectrode array (MEA) plates and Maestro recording system. Each well of the MEA plate contains a grid of 16 microelectrodes embedded in the culture surface. Electrically active cells, such as neurons, can be cultured over the electrodes, and electrical activity in these cells can be recorded extracellularly. The spontaneous firing of neurons is captured from each electrode on a microsecond timescale providing both temporally and spatially precise data. […] The CCTE_Shafer_MEA_acute assay uses primary cultures of rat cortical neurons. As these cultures mature over time, neural networks develop functional activity and form cohesive networks in which electrical activity can be highly coordinated. Baseline 40-minute recordings are made on days post-plating 13 or 15, followed by a secondary 40-minute recording after chemical exposure.CCTE_Shafer_MEA_acute_per_network_burst_spike_number_std is a component of the CCTE_Shafer_MEA_acute assay. It measures the standard deviation of the number of spikes (action potential firings) in a network burst (temporally-clustered group of spikes across multiple electrodes) during a recording in a microelectrode array (MEA) using Axion Biosystems Maestro 768 channel amplifier with the AxIS adaptive spike detector. The recordings before and after chemical treatment are used to calculate a percent change in the standard deviation of the number of spikes in network bursts in each well.Data from the assay component CCTE_Shafer_MEA_acute_burst_spike_number_std was analyzed into 1 assay endpoint. This assay endpoint, CCTE_Shafer_MEA_acute_burst_spike_number_std, was analyzed in the negative analysis fitting direction relative to DMSO as the negative control and baseline of activity. Using a type of functional reporter, gain or loss-of-signal activity can be used to understand electrical activity.\nSpontaneous activity in the cortical cultures was recorded using an Axion Biosystems Maestro 768 channel amplifier and Axion Integrated Studios (AxIS) v1.8 (or later) software. The amplifier recorded from all channels simultaneously (gain = 1200 x; sampling rate = 12.5 kHz/channel): raw signals were filtered with a Butterworth band-pass filter (300-5000 Hz), which filters out slower local field potentials leaving only fast potentials, i.e., \"spikes\", arising from extracellular currents associated with action potentials (Pine 2006; Wheeler and Nam 2011). On-line spike detection of filtered signals was conducted with the AxIS adaptive spike detector, using a threshold of 8x the root mean squared (rms) noise on each channel. Any electrodes with rms noise levels greater than 5 uV were grounded (e.g., no data were recorded). Once grounded, an electrode was grounded for the duration of the experiment. All recordings were conducted at 37 C. Wells were deemed usable if on the day of the exposure >/= 10 electrodes were active (defined as >/= 5 spikes/min). On DIV 13 or 15, a minimum of three wells from one cortical culture preparation were treated with each compound (0.03-40 uM). Prior to recording baseline activity, each mwMEA plate was placed in the Maestro at 37 C and allowed to sit for 20 min while firing rates stabilized. Baseline activity (40 min) was recorded before the addition of each compound. An additional 40 min of spontaneous activity was recorded in the presence of each compound. Changes in network parameters relative to baseline were assessed following compound treatment."}
{"compound": "C=CC(N)=O", "outcome": "inactive"}
{"compound": "CCC(C)(c1ccc(O)cc1)c1ccc(O)cc1", "outcome": "inactive"}
{"compound": "CC(C)C(=O)OCC(C)(C)C(OC(=O)C(C)C)C(C)C", "note": "(configuration not stated)", "outcome": "inactive"}
{"compound": "CC(c1ccc(O)cc1)(c1ccc(O)cc1)c1ccc(O)cc1", "outcome": "inactive"}
{"compound": "CCCN(CCC)N=O", "outcome": "inactive"}
{"compound": "O=C(O)C(F)(F)C(F)(F)C(F)(F)C(F)(F)C(F)(F)F", "outcome": "inactive"}
{"compound": "ClC(Cl)=C(c1ccc(Cl)cc1)c1ccc(Cl)cc1", "outcome": "inactive"}
{"compound": "O=C(N[C@H]1CN2CCC1CC2)c1cc2ccoc2cn1", "outcome": "inactive"}
{"compound": "CN(C)CCO", "outcome": "inactive"}
{"compound": "COc1ccc(O)c(C(C)(C)C)c1", "AC50": "0.0903 µM (active)", "outcome": "inactive"}
{"compound": "ClC1=C(Cl)[C@]2(Cl)[C@@H]3[C@H]4C[C@H]([C@@H]5O[C@H]45)[C@@H]3[C@@]1(Cl)C2(Cl)Cl", "outcome": "inactive"}
{"compound": "CCCCCCCCCc1ccc(O)cc1", "AC50": "9.3 µM (active)"}
{"compound": "COS(=O)(=O)OC", "outcome": "inactive"}
{"compound": "ClC1=C(Cl)[C@]2(Cl)[C@@H]3[C@@H](Cl)[C@H]4O[C@H]4[C@@H]3C1(Cl)C2(Cl)Cl", "AC50": "0.248 µM (active)"}
{"compound": "Clc1ccc(C(Cl)(Cl)Cl)cc1", "outcome": "inactive"}
{"compound": "Nc1ccc(-c2ccc(N)cc2)cc1", "outcome": "inactive"}
{"compound": "CCCCCCCCCC[N+](C)(C)CCCCCCCCCC", "AC50": "5.37 µM (active)"}
{"compound": "CCC(C)c1cc([N+](=O)[O-])cc([N+](=O)[O-])c1O", "note": "(configuration not stated)", "outcome": "inactive"}
{"compound": "ClC1=C(Cl)[C@]2(Cl)[C@@H]3[C@@H]4C[C@@H]([C@H]5O[C@@H]45)[C@@H]3[C@@]1(Cl)C2(Cl)Cl", "AC50": "0.338 µM (active)"}
{"compound": "c1ccc(-c2ccccc2)cc1", "outcome": "inactive"}
{"compound": "CC#Cc1cc(C)nc(Nc2ccccc2)n1", "AC50": "4.76 µM (active)"}
{"compound": "Oc1ccc(C(c2ccc(O)cc2)(C(F)(F)F)C(F)(F)F)cc1", "outcome": "inactive"}
{"compound": "CCSC(=O)N(CC)C1CCCCC1", "AC50": "8.39 µM (active)"}
{"compound": "CO/C=C(/C(=O)OC)c1ccccc1COc1cccc(C(F)(F)F)n1", "outcome": "inactive"}
{"compound": "CCC(C)(CC)c1cc(NC(=O)c2c(OC)cccc2OC)on1", "outcome": "inactive"}
{"compound": "O=C(NC(=O)c1c(F)cccc1F)Nc1cc(Cl)c(OC(F)(F)C(F)F)c(Cl)c1", "outcome": "inactive"}
